{"source": "PubChem BioAssay AID589", "about": "(National Center for Advancing Translational Sciences (NCATS), 2007)", "note": "The campaign covered roughly 59,000 compounds. About 6,200 (11%) were called active. Another 9% or so got no clear call; they are omitted. Cut-off read from the data, not from the text of the source: active = max dye-equivalent concentration above about 10 nM; inconclusive = mostly about 1.1 nM to 9.6 nM; inactive = weaker than that. The full list was thinned out, with actives kept by preference."}
{"experiment": "qHTS Assay for Spectroscopic Profiling in 4-MU Spectral Region", "details": "compound autofluorescence, 340/450 nm, 4-MU equivalents; stronger effect = higher value", "procedure,_shortened": "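Compounds in 100 mM Tris, pH 8.0, incubated 15 min at room temperature, then fluorescence read at 340 nm excitation/450 nm emission. Signal converted to 4-MU dye-equivalent concentration using an on-plate six-point 4-MU standard curve.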"}
{"smiles": "COCCn1c(CN2CCC(Cc3ccccc3)CC2)nc2c1c(=O)n(C)c(=O)n2C", "max dye-equivalent concentration": "inactive"}
{"smiles": "CCOc1cc(C)c(Cl)cc1S(=O)(=O)n1nnc2ccccc21", "max dye-equivalent concentration": "inactive"}
{"smiles": "O=C1NC(c2cc3c(cc2Cl)OCO3)Oc2ccccc21", "note": "(configuration not stated)", "max dye-equivalent concentration": "inactive"}
{"smiles": "CCOc1ccccc1C1C(C(=O)OC)=CN(C)C=C1C(=O)OC", "max dye-equivalent concentration": "10000 nM (active)"}
{"smiles": "CC1(C)S[C@@H]2[C@@H](NC(=O)[C@@H](N)c3ccccc3)C(=O)N2[C@H]1C(=O)O", "max dye-equivalent concentration": "44 nM (active)"}
{"smiles": "O=C(NCCN1CCOCC1)c1c(F)c(F)c(F)c(F)c1F", "max dye-equivalent concentration": "inactive"}
{"smiles": "CCN1C(=O)C(C(=O)NC(C)c2ccccc2)C2CC1(C)Oc1ccccc12", "note": "(configuration not stated)", "max dye-equivalent concentration": "inactive"}
{"smiles": "COc1ccccc1CNc1ncnc2ccc(-c3c(C)noc3C)cc12", "max dye-equivalent concentration": "inactive"}
{"smiles": "CC1CC(C)CN(CC(=O)Nc2ccc(S(N)(=O)=O)cc2)C1", "note": "(configuration not stated)", "max dye-equivalent concentration": "inactive"}
{"smiles": "COc1ccc(CNc2ncnc3ccc(-c4cccnc4)cc23)c(OC)c1", "max dye-equivalent concentration": "inactive"}
{"smiles": "CCN(CC(=O)NCc1cccs1)c1nnnn1-c1ccccc1", "max dye-equivalent concentration": "inactive"}
{"smiles": "CCOc1ccc(CCNC(=O)C2CCN(c3ccc(N4CCOCC4)nn3)CC2)cc1OCC", "max dye-equivalent concentration": "410 nM (active)"}
{"smiles": "Clc1ccc(C=Nc2ccc3c(c2)Cc2ccccc2-3)c(Cl)c1", "max dye-equivalent concentration": "inactive"}
{"smiles": "CCOc1ccc(Nc2oc(Cc3ccccc3)nc2C#N)cc1", "max dye-equivalent concentration": "inactive"}
{"smiles": "Cc1cc(C)c(NC(=O)CS(=O)CC(=O)Nc2cccnc2)c(C)c1", "note": "(configuration not stated)", "max dye-equivalent concentration": "inactive"}
{"smiles": "COc1cc(OC)cc(-c2nc3nc(C)c(CCC(=O)NCc4ccco4)c(C)n3n2)c1", "max dye-equivalent concentration": "inactive"}
{"smiles": "COc1ccc(-n2nnnc2SCC(=O)c2ccc(OC)c(OC)c2)cc1", "max dye-equivalent concentration": "inactive"}
{"smiles": "CCCCC(=O)N1CC2(C)CN(C(=O)CCCC)CC(C)(C1)C2=O", "max dye-equivalent concentration": "inactive"}
{"smiles": "CCCC(CCC(=O)OC)(C(=O)OCC)c1csc(N)n1", "note": "(configuration not stated)", "max dye-equivalent concentration": "inactive"}
{"smiles": "Cc1ccc(N2CCN(S(=O)(=O)N(C)C)CC2)cc1Cl", "max dye-equivalent concentration": "inactive"}
{"smiles": "O=C(COC(=O)c1ccc(Oc2ccccc2)cc1)Nc1nnc(-c2ccccc2)o1", "max dye-equivalent concentration": "inactive"}
{"smiles": "C=CCn1c(SCc2nnc(-c3ccccc3)o2)nnc1C(O)c1ccccc1", "note": "(configuration not stated)", "max dye-equivalent concentration": "inactive"}
{"smiles": "CCOC(=O)CC1=CC(=O)Nc2ccccc2N1", "max dye-equivalent concentration": "inactive"}
{"smiles": "COc1cccc(CN2C(=O)CCC2(C)C(=O)NC2CCCCCC2)c1", "note": "(configuration not stated)", "max dye-equivalent concentration": "inactive"}
{"smiles": "COc1ccc(-c2nnc(SC(C)C#N)o2)cc1", "note": "(configuration not stated)", "max dye-equivalent concentration": "inactive"}
{"smiles": "CCCC(=O)NC(C)C(c1cccs1)N1CCN(c2ccccc2)CC1", "note": "(configuration not stated)", "max dye-equivalent concentration": "inactive"}
{"smiles": "COCCNc1ncnc2ccc(-c3cccnc3)cc12", "max dye-equivalent concentration": "inactive"}
{"smiles": "O=c1c(-c2ccc(F)cc2)nc2cnc(N3CCOCC3)nc2n1-c1ccccc1", "max dye-equivalent concentration": "23 nM (active)"}
{"smiles": "CC(=O)c1c(N2CCOCC2)nc(=S)n(Cc2ccccc2)c1C", "max dye-equivalent concentration": "inactive"}
{"smiles": "COc1cc(-c2noc(C3CCCN(S(=O)(=O)c4cccc(Cl)c4)C3)n2)cc(OC)c1OC", "note": "(configuration not stated)", "max dye-equivalent concentration": "inactive"}
{"smiles": "COc1ccccc1CNC(=O)CCn1c(=O)sc2ccccc21", "max dye-equivalent concentration": "inactive"}
{"smiles": "O=c1[nH]c(=O)c2nc3ccccc3nc2[nH]1", "max dye-equivalent concentration": "210 nM (active)"}
{"smiles": "O=C(c1ccco1)N1CCC[C@@]2(CCN(Cc3nccs3)C2)C1", "max dye-equivalent concentration": "inactive"}
{"smiles": "COCCNC(=O)C(c1ccc(C)o1)N(Cc1ccccc1)C(=O)Cn1nnc2ccccc21", "note": "(configuration not stated)", "max dye-equivalent concentration": "inactive"}
{"smiles": "O=C(O)C1CC(=O)N(Cc2cccnc2)C1", "note": "(configuration not stated)", "max dye-equivalent concentration": "inactive"}
{"smiles": "CC(C)NC[C@H](O)c1ccc2ccccc2c1", "max dye-equivalent concentration": "inactive"}
{"smiles": "COc1ccccc1CNc1ncnc2ccc(-c3ccc4c(c3)OCO4)cc12", "max dye-equivalent concentration": "inactive"}
{"smiles": "COc1ccc(S(=O)(=O)Nc2c(C)n(C)n(-c3ccccc3)c2=O)cc1", "max dye-equivalent concentration": "inactive"}
{"smiles": "CC(C)OC(=O)c1cc(NC(=O)C2C3CCC(O3)C2C(=O)O)cc(C(=O)OC(C)C)c1", "note": "(configuration not stated)", "max dye-equivalent concentration": "14 nM (active)"}
{"smiles": "C=CCn1c(C)cc(C(=O)CN2C(=O)c3ccccc3C2=O)c1C", "max dye-equivalent concentration": "inactive"}
{"smiles": "C/C=C1\\C(=O)C[C@@H]2[C@@H]3CCC4=CC(=O)CC[C@@]4(C)[C@H]3CC[C@@]12C", "max dye-equivalent concentration": "12 nM (active)"}
{"smiles": "Cn1cccc1C(=O)NC(=O)COC(=O)Cc1coc2ccc3ccccc3c12", "max dye-equivalent concentration": "30 nM (active)"}
{"smiles": "COc1cccc(NC(=O)Cn2cnc3sc(C)c(S(=O)(=O)N4CCN(C)CC4)c3c2=O)c1", "max dye-equivalent concentration": "inactive"}
{"smiles": "Cn1c2ccccc2c2c(C(=O)N3CCN(c4ccc(F)cc4)CC3)cn(C3CCCC3)c(=O)c21", "max dye-equivalent concentration": "16 nM (active)"}
{"smiles": "Cc1c(NC(=O)C(C)OC(=O)c2cc3c4ccccc4n(C)c3s2)c(=O)n(-c2ccccc2)n1C", "note": "(configuration not stated)", "max dye-equivalent concentration": "110 nM (active)"}
{"smiles": "CN(CCC#N)c1ncnc2scc(-c3ccccc3)c12", "max dye-equivalent concentration": "inactive"}
{"smiles": "COc1ccc(OC)c(-n2cc3c(=O)n(C)c(=O)n(C)c3c2)c1", "max dye-equivalent concentration": "inactive"}
{"smiles": "CC[C@@H]1Cc2cc(O)ccc2C2=C1c1ccc(O)cc1C[C@H]2CC", "max dye-equivalent concentration": "270 nM (active)"}
{"smiles": "Nn1c(SCC(=O)NC(=O)NC2CCCC2)nnc1-c1ccccc1F", "max dye-equivalent concentration": "inactive"}
{"smiles": "Cn1c(=O)c2c(nc(N3CCCCCC3)n2CC(=O)c2ccc(Br)cc2)n(C)c1=O", "max dye-equivalent concentration": "inactive"}
{"smiles": "CCC(=O)Nc1ccc(C(=O)Nc2ccc3c(c2)C(=O)N(CC2CCCO2)C3=O)cc1", "note": "(configuration not stated)", "max dye-equivalent concentration": "120 nM (active)"}
{"smiles": "O=C(OC1CCOC1=O)c1ccc(-c2nc3ccccc3s2)s1", "note": "(configuration not stated)", "max dye-equivalent concentration": "550 nM (active)"}
{"smiles": "O=C(C1=C(O)C(=O)N(Cc2ccccc2)C1c1cccnc1)c1ccco1", "note": "(configuration not stated)", "max dye-equivalent concentration": "inactive"}
{"smiles": "COc1cc2cc(CN(CCN3CCCC3)C(=O)Nc3ccccc3Cl)c(=O)[nH]c2cc1OC", "max dye-equivalent concentration": "250 nM (active)"}
{"smiles": "Clc1ccccc1-c1cc(NCCN2CCOCC2)ncn1", "max dye-equivalent concentration": "inactive"}
{"smiles": "CC(=O)OCc1cc2cc(C)ccc2[nH]c1=O", "max dye-equivalent concentration": "inactive"}
{"smiles": "CCNc1ncc2nc(CCc3ccccc3)c(=O)n(-c3ccc(OC)cc3)c2n1", "max dye-equivalent concentration": "12 nM (active)"}
{"smiles": "CCOc1ccc(N=C2SC(C(=O)O)CC(=O)N2C)cc1", "note": "(configuration not stated)", "max dye-equivalent concentration": "inactive"}
{"smiles": "O=c1[nH]c(CSc2ncc(-c3ccc(F)cc3)n2Cc2ccco2)nc2ccccc12", "max dye-equivalent concentration": "inactive"}
{"smiles": "NC(=O)C1CCN(C2OC(=O)c3ccccc32)CC1", "note": "(configuration not stated)", "max dye-equivalent concentration": "inactive"}
{"smiles": "CC(C)COC(=O)c1ccc(NC(=O)C2C3C=CC(C3)C2C(=O)O)cc1", "note": "(configuration not stated)", "max dye-equivalent concentration": "inactive"}
{"smiles": "CCn1c(SCC(=O)Nc2cc(C)c(Cl)cc2OC)nnc1-c1ccco1", "max dye-equivalent concentration": "inactive"}
{"smiles": "O=C1c2ccccc2C(=O)N1c1ccccc1S(=O)C(F)(F)F", "note": "(configuration not stated)", "max dye-equivalent concentration": "inactive"}
{"smiles": "O=C(c1cccs1)N1CCC(c2nc3ccccc3s2)CC1", "max dye-equivalent concentration": "inactive"}
{"smiles": "Cc1cc(C(=O)Nc2c(C)n(C)n(-c3ccccc3)c2=O)cs1", "max dye-equivalent concentration": "inactive"}
{"smiles": "COc1ccc(C(=O)N/N=C2/C(=O)c3c(C)cc(C)cc3CC2(C)C)cc1", "max dye-equivalent concentration": "inactive"}
{"smiles": "CC(C)(C)n1nnnc1C(c1cccs1)N(Cc1cccnc1)CC1CCCO1", "note": "(configuration not stated)", "max dye-equivalent concentration": "inactive"}
